Reference: the supplement of paper PMC9262897, “Low-cost anti-mycobacterial drug discovery using engineered E. coli” (Nature Communications, 2022)
Structures can show the parent of a compound that is named as a salt. ± gives the standard deviation of the averaged measurements.

Key:
Assay in all cases: growth (OD600 after 10 h); higher = more growth (less inhibition)
[1] = system: E. coli TESEC Alr+ wild-type control; conditions: compound 0.1 mM; raw OD600 reference: median of DMSO wells 0.241, cell-free background 0.041
Method: (§1)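 TESEC Mtb Alr E. coli, or the Alr+ wild-type control, in 384-well plates with Prestwick library compounds at 0.1 mM and 1% DMSO, across arabinose induction levels of 1E3 to 1E7 nM. Growth is read as OD600 after 10 h at 37 °C in triplicate biological replicates.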

[2] = system: E. coli TESEC Mtb Alr; conditions: compound 0.1 mM
Method: as §1

[3] = system: E. coli TESEC Mtb Asd; conditions: compound 0.1 mM
Method: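 TESEC E. coli strains in which the native enzyme is deleted and replaced by arabinose-inducible Mtb Asd, DapB, CysH or TrpD, each grown in its selective medium. Strains were screened against the Prestwick library at 0.1 mM and 1% DMSO in 384-well format at low and high arabinose induction. Growth is read as OD600 after 10 h in triplicate.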

[4] = system: E. coli TESEC Alr+ wild-type control; conditions: compound 0.1 mM; raw OD600 reference: median of DMSO wells 0.49, cell-free background 0.052
Method: (§2)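 TESEC Mtb Alr E. coli (ΔaraC ΔtolC ΔentC Δalr ΔdadX, arabinose-inducible Mtb Alr) or the Alr+ wild-type control strain, grown in defined M9-fructose medium without D-alanine in 96-well plates with Prestwick library compounds at 0.1 mM and 1% DMSO. Low Alr induction is 0.1 µM arabinose and high induction is 10 mM arabinose.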

[5] = system: E. coli TESEC Mtb Alr; conditions: compound 0.1 mM; remark: listed apart in the source
Method: as §2

[6] = arabinose 1000 nM, raw OD600 reference: median of DMSO wells 0.294, cell-free background 0.041
[7] = arabinose 10000 nM, raw OD600 reference: median of DMSO wells 0.264, cell-free background 0.041
[8] = arabinose 100000 nM, raw OD600 reference: median of DMSO wells 0.201, cell-free background 0.041
[9] = arabinose 1000000 nM, raw OD600 reference: median of DMSO wells 0.193, cell-free background 0.041
[10] = arabinose 10000000 nM, raw OD600 reference: median of DMSO wells 0.146, cell-free background 0.041
[11] = arabinose induction (level): High, raw OD600 reference: median of DMSO wells 0.331, cell-free background 0.041
[12] = arabinose induction (level): Low, raw OD600 reference: median of DMSO wells 0.417, cell-free background 0.041
[13] = arabinose 100 nM, raw OD600 reference: median of DMSO wells 0.413, cell-free background 0.052
[14] = arabinose 10000000 nM, raw OD600 reference: median of DMSO wells […], cell-free background 0.052

SMILES: CN1CCC(OC(c2ccccc2)c2ccccc2)CC1 [Diphenylpyraline hydrochloride]
- growth [1]: 0.221 ± 0.013
- growth [2, 6]: 0.294 ± 0.021
- growth [2, 7]: 0.256 ± 0.0056
- growth [2, 8]: 0.162 ± 0.0083
- growth [2, 9]: 0.141 ± 0.0025
- growth [2, 10]: 0.1486 ± 0.0014
- growth [3, 11]: 0.237 ± 0.035
- growth [3, 12]: 0.461 ± 0.077
- growth [4]: 0.47 ± 0.021
- growth [5, 13]: 0.4078 ± 0.0034
- growth [5, 14]: 0.303 ± 0.015

SMILES: N[C@@H](Cc1cc(I)c(Oc2ccc(O)c(I)c2)c(I)c1)C(=O)O [Liothyronine]
- growth [1]: 0.18 ± 0.012
- growth [2, 6]: 0.211 ± 0.012
- growth [2, 7]: 0.2 ± 0.0047
- growth [2, 8]: 0.177 ± 0.0039
- growth [2, 9]: 0.134 ± 0.0031
- growth [2, 10]: 0.162 ± 0.003
- growth [3, 11]: 0.32 ± 0.038
- growth [3, 12]: 0.152 ± 0.017
- growth [4]: 0.36 ± 0.023
- growth [5, 13]: 0.373 ± 0.035
- growth [5, 14]: 0.272 ± 0.015

SMILES: Cn1cnc([N+](=O)[O-])c1Sc1ncnc2[nH]cnc12 [Azathioprine]
- growth [1]: 0.126 ± 0.017
- growth [2, 6]: 0.0771 ± 0.0059
- growth [2, 7]: 0.0744 ± 0.0045
- growth [2, 8]: 0.0829 ± 0.005
- growth [2, 9]: 0.0691 ± 0.0013
- growth [2, 10]: 0.0849 ± 0.0021
- growth [3, 11]: 0.347 ± 0.045
- growth [3, 12]: 0.261 ± 0.043
- growth [4]: 0.27 ± 0.0092
- growth [5, 13]: 0.312 ± 0.029
- growth [5, 14]: 0.175 ± 0.0061

SMILES: CO[C@@H]1[C@@H](O[C@@H]2O[C@H](C)[C@@H](O[C@H]3C[C@@](C)(O)[C@@H](OC(=O)CC(C)C)[C@H](C)O3)[C@H](N(C)C)[C@H]2O)[C@@H](CC=O)C[C@@H](C)[C@@H](O)/C=C/C=C/C[C@@H](C)OC(=O)C[C@H]1OC(C)=O [Josamycin]
- growth [1]: 0.04167 ± 0.00025
- growth [2, 6]: 0.04093 ± 5.8e-05
- growth [2, 7]: 0.0406 ± 0.00026
- growth [2, 8]: 0.04147 ± 0.00015
- growth [2, 9]: 0.04073 ± 0.00029
- growth [2, 10]: 0.04137 ± 5.8e-05
- growth [3, 11]: 0.0609 ± 0.0067
- growth [3, 12]: 0.0594 ± 0.0064
- growth [4]: 0.0528 ± 0.0019
- growth [5, 13]: 0.0755 ± 0.021
- growth [5, 14]: 0.0519 ± 0.00093

SMILES: CC[N+](C)(CC)CCC[n+]1c(-c2ccccc2)c2cc(N)ccc2c2ccc(N)cc21 [Propidium iodide]
- growth [1]: 0.0949 ± 0.011
- growth [2, 6]: 0.135 ± 0.023
- growth [2, 7]: 0.116 ± 0.028
- growth [2, 8]: 0.15 ± 0.02
- growth [2, 9]: 0.0816 ± 0.0028
- growth [2, 10]: 0.0888 ± 0.012
- growth [3, 11]: 0.0925 ± 0.0048
- growth [3, 12]: 0.0953 ± 0.0048
- growth [4]: 0.0675 ± 0.0008
- growth [5, 13]: 0.221 ± 0.13
- growth [5, 14]: 0.0665 ± 0.0008

SMILES: CNCCCC12CCC(c3ccccc31)c1ccccc12 [Maprotiline hydrochloride]
- growth [1]: 0.269 ± 0.0086
- growth [2, 6]: 0.256 ± 0.016
- growth [2, 7]: 0.276 ± 0.0088
- growth [2, 8]: 0.246 ± 0.032
- growth [2, 9]: 0.134 ± 0.0037
- growth [2, 10]: 0.169 ± 0.0019
- growth [3, 11]: 0.197 ± 0.0097
- growth [3, 12]: 0.164 ± 0.016
- growth [4]: 0.589 ± 0.072
- growth [5, 13]: 0.41 ± 0.0086
- growth [5, 14]: 0.28 ± 0.013

SMILES: CCCCCCCCCCCCCCCC[N+](C)(C)CCN(Cc1ccc(OC)cc1)c1ncccn1 [Thonzonium bromide]
- growth [1]: 0.0453 ± 0.0014
- growth [2, 6]: 0.08477 ± 0.00045
- growth [2, 7]: 0.0958 ± 0.0043
- growth [2, 8]: 0.0909 ± 0.0047
- growth [2, 9]: 0.0447 ± 0.003
- growth [2, 10]: 0.0932 ± 0.0021
- growth [3, 11]: 0.0571 ± 0.0024
- growth [3, 12]: 0.059 ± 0.0013
- growth [4]: 0.0464 ± 0.00035
- growth [5, 13]: 0.226 ± 0.15
- growth [5, 14]: 0.112 ± 0.01

SMILES: CN(C)CC/C=C1/c2ccccc2Sc2ccc(Cl)cc21 [Chlorprothixene hydrochloride]
- growth [1]: 0.0398 ± 0.0002
- growth [2, 6]: 0.0409 ± 0.001
- growth [2, 7]: 0.03943 ± 0.00032
- growth [2, 8]: 0.04043 ± 0.00038
- growth [2, 9]: 0.042 ± 0.0051
- growth [2, 10]: 0.0425 ± 0.00068
- growth [3, 11]: 0.0468 ± 0.00058
- growth [3, 12]: 0.0472 ± 0.0011
- growth [4]: 0.157 ± 0.12
- growth [5, 13]: 0.41 ± 0.0049
- growth [5, 14]: 0.0664 ± 0.0082

SMILES: CC(C)NCC(O)c1ccc(O)c(O)c1 (single isomer, unassigned; (+)) [(+)-Isoproterenol (+)-bitartrate salt]
- growth [1]: 0.211 ± 0.0042
- growth [2, 6]: 0.274 ± 0.02
- growth [2, 7]: 0.2493 ± 0.0013
- growth [2, 8]: 0.18 ± 0.015
- growth [2, 9]: 0.149 ± 0.0077
- growth [2, 10]: 0.137 ± 0.0022
- growth [3, 11]: 0.328 ± 0.028
- growth [3, 12]: 0.468 ± 0.034
- growth [4]: 0.497 ± 0.044
- growth [5, 13]: 0.412 ± 0.013
- growth [5, 14]: 0.326 ± 0.021
